The text below walks through data of PubChem BioAssay (NCI).

Several values for one entry are separate records, joined by “and”; a condition that tells them apart may be missing. Equal values may be shown once. This is part of a sample that, as a whole, favours compounds with a hit. Of some 83,000 tested, about 20% had one in any assay.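 Assay: single dose, 48 h. Readout: percent growth (0 = no net growth; negative = cell death). Active: <10.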 A number with no mark means an inactive call. Activity calls are given as the source filed them.

What all share (assay): NCI-60 one-dose screen, 48 h (100 = growth as untreated, 0 = no growth, -100 = all killed)
One assay deals with HCT-15 colon. To be noted: 10 µM.
Another assay deals with HT29 colon. To be noted: 10 µM.
Another assay has as its system SNB-75 CNS. To be noted: 10 µM.
In the next assay the test system is SNB-19 CNS. To be noted: 10 µM.
The next assay has as its system U251 CNS. To be noted: 10 µM.
A further assay has as its system PC-3 prostate. To be noted: 10 µM.
In another assay the test system is SK-MEL-5 melanoma. To be noted: 10 µM.
The next assay concerns UACC-62 melanoma. To be noted: 10 µM unless noted.
The test system of a further assay is LOX IMVI melanoma. To be noted: 10 µM.
The next assay concerns SK-MEL-28 melanoma. To be noted: 10 µM.

For `C[C@@H]1C[C@@H]([C@H](O)CC2CC(=O)NC(=O)C2)C(=O)[C@@H](C)C1`, the growth in the assay with HCT-15 colon is 8.36% (active); in the assay on HT29 colon, 3.76% (active); with SNB-75 CNS, 8.07% (active); in the assay on SNB-19 CNS, 10.5%; in the assay with U251 CNS it was 3.25% (active); in the assay with PC-3 prostate, 8.32% (active). Further, the growth in the assay on SK-MEL-5 melanoma was 0.54% (active); in the assay with UACC-62 melanoma, 5.43% (active); with LOX IMVI melanoma, -10.7% (active); in the assay with SK-MEL-28 melanoma it was -13.1% (active).

`C=NCC#N`: the growth with HCT-15 colon was 94.2% and 107%; in the assay on HT29 colon, 83.6% and 103%; in the assay with SNB-75 CNS it was 91.4% and 88.2%; in the assay with SNB-19 CNS, 102% and 108%; in the assay on U251 CNS, 102% and 107%; in the assay with PC-3 prostate, 96.3% and 122%. Moreover, the growth in the assay on SK-MEL-5 melanoma was 106% and 102%; with UACC-62 melanoma, 107% and 104%; in the assay on LOX IMVI melanoma, 102% and 111%; with SK-MEL-28 melanoma, 123% and 108%.

With `COc1ccccc1[As]=[As]c1ccccc1OC` (stereo not given), the growth in the assay with HCT-15 colon was -87.2% (active); with HT29 colon, -76.9% (active); in the assay on SNB-75 CNS, -91.8% (active); with SNB-19 CNS, -84.5% (active); with U251 CNS it was -83.3% (active); with PC-3 prostate, -78.9% (active). The growth is -99.3% (active) in the assay on SK-MEL-5 melanoma, -84.6% (active) in the assay on UACC-62 melanoma, -97.3% (active) in the assay with LOX IMVI melanoma and -83% (active) with SK-MEL-28 melanoma.

`[O-][n+]1ccccc1S`: the growth in the assay with HCT-15 colon was 32.8%; with HT29 colon, 4.75% (active); in the assay on SNB-75 CNS, 56.5%; with SNB-19 CNS it was 59.9%; with U251 CNS it was 29.9%; with PC-3 prostate it was 30.8%. The growth in the assay on SK-MEL-5 melanoma is 48.9%; in the assay with UACC-62 melanoma, 13.6%; with LOX IMVI melanoma it was 1.84% (active); in the assay with SK-MEL-28 melanoma, 34.1%.

In the case of `CCOP(=O)(OCC)/C(C#N)=C/c1ccc(Br)cc1`, the growth in the assay with HCT-15 colon was 96.3%; with HT29 colon, 98.2%; in the assay on SNB-75 CNS, 86.6%; in the assay with SNB-19 CNS, 96.8%; in the assay with U251 CNS, 99.3%; in the assay with PC-3 prostate, 95.9%. Also, the growth in the assay on SK-MEL-5 melanoma was 108%; with UACC-62 melanoma, 88.6%; in the assay on LOX IMVI melanoma, 95.5%; in the assay on SK-MEL-28 melanoma, 115%.

Consider `O=[P+](O)c1ccccc1`, for which the growth in the assay with HCT-15 colon is 108%; in the assay with HT29 colon, 118%; in the assay on SNB-75 CNS it was 97.4%; in the assay on SNB-19 CNS, 106%; in the assay with U251 CNS, 104%; in the assay with PC-3 prostate, 93.6%. Besides, the growth in the assay on SK-MEL-5 melanoma was 106%; in the assay with UACC-62 melanoma, 105%; in the assay with LOX IMVI melanoma, 102%; with SK-MEL-28 melanoma, 104%.

For the compound `COc1cc2c(cc1OC)C13CCN4CC5=CCOC6CC(=O)N2C1C6C5CC43` (stereo not given), the growth in the assay with HCT-15 colon was 103% and 109%; in the assay on HT29 colon, 122% and 111%; in the assay on SNB-75 CNS, 97.8% and 111%; with SNB-19 CNS, 105% and 111%; in the assay on U251 CNS, 98% and 98.4%; in the assay with PC-3 prostate it was 94.8% and 40%. Besides, the growth in the assay on SK-MEL-5 melanoma is 92.9% and 91.1%; with UACC-62 melanoma it was 104% and 88.1%; with LOX IMVI melanoma it was 101% and 97.4%; with SK-MEL-28 melanoma, 114% and 105%.

In the case of `COc1ccc2c(ccc3oc([N+](=O)[O-])cc32)c1`, the growth with HCT-15 colon is 5.1% (active); with HT29 colon it was -8.59% (active); with SNB-75 CNS, -68.5% (active); in the assay with SNB-19 CNS it was 5.8% (active); in the assay with U251 CNS, -8.64% (active); in the assay with PC-3 prostate, 9.56% (active). The growth in the assay with SK-MEL-5 melanoma is -80.4% (active); with UACC-62 melanoma it was -60.2% (active); in the assay with LOX IMVI melanoma, -35.9% (active); in the assay with SK-MEL-28 melanoma, -39.6% (active).

In the case of `[Cl][Hg][c]1ccc(Cl)s1`, the growth is -59.5% (active) in the assay on HCT-15 colon; 25.2% in the assay on HT29 colon; 58.1% in the assay on SNB-75 CNS; 75.5% in the assay with SNB-19 CNS; 14.9% in the assay on U251 CNS; 64.1% in the assay on PC-3 prostate. The growth in the assay with SK-MEL-5 melanoma is 46%; with UACC-62 melanoma, 51.3%; in the assay on LOX IMVI melanoma, -70.9% (active); in the assay with SK-MEL-28 melanoma it was -85.4% (active).

Take `Oc1c(Cl)cc(Cl)c2ccccc12.[Cu+2]`: the growth in the assay with HCT-15 colon is 99.5%; in the assay with HT29 colon, 92.5%; with SNB-75 CNS, 91%; in the assay with SNB-19 CNS it was 121%; in the assay with U251 CNS it was 108%; in the assay on PC-3 prostate, 88.4%. Besides, the growth in the assay with SK-MEL-5 melanoma is 90.5%; in the assay with UACC-62 melanoma, 109%; with LOX IMVI melanoma, 37.7%; with SK-MEL-28 melanoma it was 116%.

As for `[Cl][Sn]([c]1ccccc1)([c]1ccccc1)[c]1ccccc1`, the growth was -87% (active) with HCT-15 colon; -81.4% (active) with HT29 colon; -98.6% (active) with SNB-75 CNS; -76.5% (active) in the assay on SNB-19 CNS; -98.6% (active) in the assay on U251 CNS; -72.9% (active) with PC-3 prostate. The growth in the assay with SK-MEL-5 melanoma is -88.7% (active); in the assay on UACC-62 melanoma, -75.4% (active); with LOX IMVI melanoma it was -76.1% (active); in the assay with SK-MEL-28 melanoma it was -85% (active).

In the case of `O=[N+]([O-])c1cc[n+]([O-])c2ccccc12`, the growth with HCT-15 colon was -23.1% (active); in the assay with HT29 colon it was -31.4% (active); in the assay with SNB-75 CNS, -82.2% (active); in the assay on SNB-19 CNS it was -17.6% (active); with U251 CNS, -26.3% (active); in the assay with PC-3 prostate, -10.8% (active). Besides, the growth was -92.5% (active) with SK-MEL-5 melanoma, -85.2% (active) in the assay on UACC-62 melanoma, -73.7% (active) with LOX IMVI melanoma and -86.9% (active) in the assay on SK-MEL-28 melanoma.

Consider `CC(C)(C)OOC(=O)/C=C\C(=O)OOC(C)(C)C`, for which the growth with HCT-15 colon is 106%; in the assay with HT29 colon it was 105%; in the assay with SNB-75 CNS it was 98.5%; with SNB-19 CNS, 91.9%; in the assay with U251 CNS, 99.2%; with PC-3 prostate, 95.4%. For the same compound, the growth in the assay on SK-MEL-5 melanoma was 106%; in the assay on UACC-62 melanoma it was 94.7%; in the assay on LOX IMVI melanoma it was 107%; in the assay with SK-MEL-28 melanoma, 109%.

Take `N#CCc1ccccc1`: the growth was 102% in the assay with HCT-15 colon; 114% with HT29 colon; 105% with SNB-75 CNS; 98.6% in the assay with SNB-19 CNS; 95.8% in the assay on U251 CNS; 96.9% in the assay with PC-3 prostate. Further, the growth in the assay on SK-MEL-5 melanoma is 99.4%; in the assay on UACC-62 melanoma it was 102%; in the assay with LOX IMVI melanoma, 94.1%; in the assay with SK-MEL-28 melanoma it was 106%.
